# Experimental data reported in PubChem BioAssay (NCI).
# This is part of a sample that, as a whole, favours compounds with a hit. Of some 83,000 tested, about 20% had one in any assay.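 Testing used 96-well plates and a 48-hour single-concentration exposure. Example: -40 means 40% of the starting cells died.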 Values without a mark were called inactive. Active and inactive are the calls of the source. How the source made its calls: active means growth percent below 10; inactive means the rest.
# Tests used:
# Experiment in all cases: NCI-60 one-dose screen, 48 h (100 = growth as untreated, 0 = no growth, -100 = all killed)
# Conditions in all cases: 10 µM unless noted
# DU-145 prostate = tested on: DU-145 prostate
# K-562 leukemia = tested on: K-562 leukemia
# MALME-3M melanoma = tested on: MALME-3M melanoma
# MDA-MB-231 breast = tested on: MDA-MB-231 breast
# RXF 393 renal = tested on: RXF 393 renal
# SF-268 CNS = tested on: SF-268 CNS
# SF-295 CNS = tested on: SF-295 CNS
# SF-539 CNS = tested on: SF-539 CNS
# UACC-257 melanoma = tested on: UACC-257 melanoma
# M14 melanoma = tested on: M14 melanoma
# HCT-15 colon = tested on: HCT-15 colon
# HT29 colon = tested on: HT29 colon
# SNB-75 CNS = tested on: SNB-75 CNS
# SNB-19 CNS = tested on: SNB-19 CNS
# U251 CNS = tested on: U251 CNS
# PC-3 prostate = tested on: PC-3 prostate
# SK-MEL-5 melanoma = tested on: SK-MEL-5 melanoma
# UACC-62 melanoma = tested on: UACC-62 melanoma
# LOX IMVI melanoma = tested on: LOX IMVI melanoma
# SK-MEL-28 melanoma = tested on: SK-MEL-28 melanoma
Compound,growth (DU-145 prostate),growth (K-562 leukemia),growth (MALME-3M melanoma),growth (MDA-MB-231 breast),growth (RXF 393 renal),growth (SF-268 CNS),growth (SF-295 CNS),growth (SF-539 CNS),growth (UACC-257 melanoma),growth (M14 melanoma),growth (HCT-15 colon),growth (HT29 colon),growth (SNB-75 CNS),growth (SNB-19 CNS),growth (U251 CNS),growth (PC-3 prostate),growth (SK-MEL-5 melanoma),growth (UACC-62 melanoma),growth (LOX IMVI melanoma),growth (SK-MEL-28 melanoma)
Cc1c(C(=O)NCCCc2ccccc2)sc2ncc(-c3ccc(Br)cc3)n12,104%,101%,101%,99.4%,109%,98.9%,112%,103%,109%,100%,104%,120%,98.4%,101%,100%,102%,101%,95.7%,99.1%,104%
Cc1cccc(OCC(O)CN2CCN(c3ccc(Cl)cc3)CC2)c1 (stereo not given),113%,96.9%,153%,98.7%,118%,99.4%,94.5%,104%,108%,94.7%,117%,104%,95.1%,99.8%,104%,86.5%,100%,94.2%,96.8%,100%
Cc1cccc2c3c(sc12)C(c1ccc(F)cc1)C(C#N)=C(N)O3 (stereo not given),7.98% (active),8.65% (active),73.8%,26.9%,38.7%,27.8%,5.18% (active),-15.3% (active),68.2%,10.4%,8.13% (active),9.55% (active),23.4%,23.8%,25.5%,8.46% (active),-3.29% (active),24.9%,9.86% (active),62%
COc1ccc(OC)c(/C=C/C(=O)N/N=C/c2ccc(Cl)cc2)c1,14.8%,14%,54.1%,28.1%,-19.8% (active),33.2%,31.8%,-43.2% (active),53%,-34.4% (active),29.4%,6.49% (active),44%,22.6%,18.4%,26.2%,30.6%,42.1%,36.7%,38.8%
COc1ccc(S(=O)(=O)n2cc(C3OC(c4cc(OC)c(OC)c(OC)c4)=NN3C(C)=O)c3ccccc32)cc1OC (stereo not given),145%,64.4%,104%,82.6%,89.3%,108%,93%,89.1%,87.9%,98.1%,81.8%,110%,86%,85.7%,97.7%,80.3%,76.4%,72.8%,78.4%,110%
CCCCCCNC(=O)Oc1ccc(/C(=C(\C)c2ccc(Cl)cc2)c2ccc(OCCCN(C)C)cc2)cc1,84.9%,-28.4% (active),68.6%,79.2%,80.1%,77%,97.5%,87.9%,60%,76.7%,8.75% (active),0.63% (active),79.1%,79.8%,42%,79.6%,86.2%,96.9%,39.5%,97.2%
CNCCCNc1nc2ccccc2c2c(=O)c3cc(F)ccc3sc12,2.57% (active),-38.7% (active),84.2%,-53.7% (active),45.6%,51.5%,81.5%,1.04% (active),91.6%,-53.2% (active),3.52% (active),-39.7% (active),59.5%,65%,2.96% (active),39.6%,73.7%,-1.88% (active),-96.2% (active),50.1%
COc1cc(/C=C/c2c(C(C)=O)c(C)nc3ccccc23)cc(OC)c1OC,42.1%,13.8%,52.5%,43.1%,10.8%,49.3%,20.1%,7.46% (active),59.6%,25.9%,25.4%,17.6%,-34.5% (active),39.4%,39%,32.5%,31.4%,39.8%,38.9%,53.9%
COc1cccc(Oc2ccccc2NC(=O)CNC(=O)c2cccc3ccccc23)c1,5.14% [5 µM] (active),11.8% [5 µM],51.3% [5 µM],7.29% [5 µM] (active),52.4% [5 µM],34.6% [5 µM],14.6% [5 µM],-7.85% [5 µM] (active),83.6% [5 µM],-6.36% [5 µM] (active),17.8% [5 µM],6.01% [5 µM] (active),28% [5 µM],41.7% [5 µM],23.2% [5 µM],26.2% [5 µM],11.7% [5 µM],16.1% [5 µM],26.1% [5 µM],57.5% [5 µM]
Cc1ccc(S(=O)(=O)Oc2ccc(NC(=O)c3ccc(Cl)cc3)cc2)cc1,105%,92.8%,100%,97%,115%,94.4%,93.4%,93.7%,111%,94.3%,88.8%,94.9%,98.7%,94.2%,97.1%,93.2%,99.9%,95.8%,95.1%,108%
O=C(Nc1ccc(Cl)cc1F)c1ccccc1O,43.1%,29.5%,-6.47% (active),39.1%,42.5%,43.1%,69.7%,48.9%,14.1%,46.4%,42.7%,96.4%,36.4%,45.8%,34.6%,59.6%,-47.5% (active),9.27% (active),28.2%,29.9%
Clc1ccc(C(/C=C/c2sc(Cl)nc2Cl)=N/Nc2cc(Cl)cc(Cl)c2)cc1,112%,94.6%,103%,103%,110%,99.4%,104%,106%,99.1%,107%,105%,103%,101%,96.4%,101%,96.7%,103%,88.6%,98.4%,105%
COc1cccc2nc3n(c12)C(c1c(F)cccc1F)SC3 (stereo not given),128%,84.6%,101%,93.2%,105%,108%,99.9%,95.7%,100%,111%,101%,100%,96%,101%,92.5%,80.6%,86%,77.5%,93.1%,112%
COc1cc(C2CC(c3ccc(SC)cc3)=NN2C(C)=O)cc(OC)c1OC (stereo not given),91%,31.1%,59.6%,85.3%,77.7%,77.2%,44.1%,78.1%,79.4%,44.3%,47.5%,21.9%,11.9%,74.3%,62.7%,58.3%,70.2%,57.9%,62.3%,75.3%
Cc1ccc(-c2nc(N3CCN(CC(=O)Nc4ccc(Cl)cc4)CC3)c3ccccc3n2)cc1,88.7%,72.9%,101%,80.1%,74.9%,83.9%,95.6%,99.6%,104%,99.1%,79.9%,80.8%,77.7%,93.1%,92.5%,80.6%,89%,75.9%,97.4%,99.8%
